JMJD2A Tudor inh = blocks the human JMJD2A Tudor domain | O75164 | AlphaScreen JMJD2A-Tudor / H3K4me3 peptide binding | Potency, µM (titrated, usually from 114 µM), hits mostly inhibitors | hit rate 4.4% among 390,000 | AID 504339; also: nearly all actives have a fitted effect of over 50% in size
Target sequence (O75164 whole entry, looked up, the tested form may be a part): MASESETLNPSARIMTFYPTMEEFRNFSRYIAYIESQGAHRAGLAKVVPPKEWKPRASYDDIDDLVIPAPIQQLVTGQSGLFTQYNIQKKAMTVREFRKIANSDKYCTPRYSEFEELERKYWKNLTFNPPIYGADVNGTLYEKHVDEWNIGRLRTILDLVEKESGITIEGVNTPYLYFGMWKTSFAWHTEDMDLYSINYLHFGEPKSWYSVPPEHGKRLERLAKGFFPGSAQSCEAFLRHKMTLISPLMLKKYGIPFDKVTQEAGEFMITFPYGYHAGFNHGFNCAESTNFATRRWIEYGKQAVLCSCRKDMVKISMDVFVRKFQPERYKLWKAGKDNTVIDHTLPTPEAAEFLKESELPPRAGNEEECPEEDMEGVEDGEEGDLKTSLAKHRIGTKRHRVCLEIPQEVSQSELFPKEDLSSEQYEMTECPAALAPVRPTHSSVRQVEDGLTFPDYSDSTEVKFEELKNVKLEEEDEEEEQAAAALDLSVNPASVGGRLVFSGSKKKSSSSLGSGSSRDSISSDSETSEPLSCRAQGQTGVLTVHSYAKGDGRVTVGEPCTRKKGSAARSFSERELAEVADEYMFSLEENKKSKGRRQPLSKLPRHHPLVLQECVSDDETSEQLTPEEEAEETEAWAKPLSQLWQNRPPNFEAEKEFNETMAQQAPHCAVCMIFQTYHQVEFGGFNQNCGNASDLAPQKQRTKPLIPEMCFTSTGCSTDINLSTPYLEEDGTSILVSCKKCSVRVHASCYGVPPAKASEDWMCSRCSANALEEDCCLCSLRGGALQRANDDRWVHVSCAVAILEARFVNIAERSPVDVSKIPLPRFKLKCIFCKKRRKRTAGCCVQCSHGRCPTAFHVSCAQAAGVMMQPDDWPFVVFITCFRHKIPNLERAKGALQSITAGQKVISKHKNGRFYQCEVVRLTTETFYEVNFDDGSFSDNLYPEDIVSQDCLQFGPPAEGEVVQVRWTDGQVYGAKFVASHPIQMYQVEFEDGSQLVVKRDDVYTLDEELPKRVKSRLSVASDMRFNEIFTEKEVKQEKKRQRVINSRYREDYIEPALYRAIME
ALOX12 inh = blocks human arachidonate 12S-lipoxygenase; purified 12hLO, xylenol orange hydroperoxide absorbance; Potency, µM (titrated, usually from 108 µM), hits mostly inhibitors; hit rate 1.1% among 580,000; AID 1671190
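Hydroperoxide product was detected by ferrous iron/xylenol orange as the 573 to 405 nm absorbance ratio. Arachidonic acid at 40 uM (final) was turned over for 30 min at room temperature by 150 nM human 12hLO, pH 7.0 Hepes buffer, after 15 min compound preincubation.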
BAZ2B inh = inhibitors of human BAZ2B bromodomain; AID 504333; hit rate 4.4% among 360,000; AlphaScreen BAZ2B-H3K14Ac peptide displacement; Potency, µM (top dose mostly 114 µM), hits mostly inhibitors; also: nearly all actives have a fitted effect of over 60% in size
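In this displacement format the biotinylated H3(5-23) peptide acetylated at Lys14 serves as ligand at 50 nM, with BAZ2B at 50 nM in PBS pH 7.4 containing 0.01% Tween-20. Donor and acceptor beads are 10 ug/mL final.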
Sfp inh = inhibitors of Bacillus subtilis Sfp phosphopantetheinyl transferase | AID 1490 | Potency, µM, usual class: inhibitors | Biochemical Sfp PPTase activity, qHTS | hit rate 3.5% among 310,000 | Q9F4F7;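 also: the enzyme is Sfp with the accession as filed and its product quenches rhodamine fluorescence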
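Fluorescence-quenching assay with 15 nM Sfp, 5 uM rhodamine-CoA and 12.5 uM BHQ-2-labelled ybbR peptide in pH 7.6 Hepes/MgCl2 buffer. Enzyme was pre-incubated with compound for 15 min at room temperature. Rate was taken from the 30-min fluorescence change (525/598 nm).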
HP1b binding inh = blocks HP1-beta chromodomain binding to methylated histone tails. AID 540317. P83916. AlphaScreen HP1-beta / biotin-H3K9me3 peptide binding. Potency, µM (doses to about 114 µM), usual class: inhibitors. hit rate 0.56% among 390,000; also: nearly all actives have a fitted effect of over 70% in size
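HP1-beta protein (50 nM final) preincubated 30 min at room temperature with biotinylated H3(1-18)K9me3 peptide (50 nM) in PBS pH 7.4, 0.01% Tween-20, then compound added for 30 min. AlphaScreen streptavidin donor/nickel chelate acceptor beads (10 ug/mL final), 30 min dark, luminescence read.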
G9a inh = G9a (human) methyltransferase inhibition; Q96KQ7; G9a H3K9 monomethylation, AlphaScreen, 2 h; Potency, µM (titrated, usually from 102 µM), hits mostly inhibitors; hit rate 8.8% among 350,000; also: nearly all actives have a fitted effect of over 75% in size
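Readings reflect AlphaScreen signal from monomethyl-H3K9 antibody detection. HMT at 20 nM; substrate b-H3K9 500 nM; cofactor SAM 20 uM; 2 h RT reaction; compounds tested as titrations in qHTS with 15 min preincubation.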
Numbers stand for hits; i = inactive; ? = inconclusive; nt = no result shown; ! = not active in a repeat; [ ] = remark or other dose. Only some compounds are listed: those with a hit (about 8.7% of all), similar ones and a draw of the others. Calls follow the shape of the dose curve; as a rule, active = well fitted curve in the direction sought with a large enough effect; inconclusive = small, poorly fitted or top-dose-only effect, or another doubt; inactive = no such curve, though single readings can be large; an effect the other way counts as inactive or inconclusive.

SMILES	JMJD2A Tudor inh	ALOX12 inh	BAZ2B inh	Sfp inh	HP1b binding inh	G9a inh
COc1ccc(OC2CN(CCC(C)C)C2)cc1	nt	i[12.5 µM]	nt	nt	nt	nt
Fc1ccc(-c2nc3ccccc3o2)cc1	nt	i	nt	nt	nt	nt
CN(C)S(=O)(=O)c1ccc2oc(SCCOc3cccc(Br)c3)nc2c1	nt	i	nt	nt	nt	nt
O=C(NCc1cccnc1OCC(F)(F)F)c1ccc(Cl)o1	nt	i	nt	nt	nt	nt
Cc1nc2ccc(C(=O)NCCCOC(C)C)cc2nc1C	nt	i	nt	nt	nt	nt
C=CCNC(=S)Nc1ccc(C(N)=O)cc1	i	i	i	i	i	?
COc1ccccc1CNc1ccnc(-c2ccc3c(c2)OCO3)n1	nt	?	nt	50µM	nt	nt
CC(C)(C)OC1NS(=O)(=O)OCC1NCOC(Cl)(Cl)Cl (centres undefined)	79µM	i	50µM	13µM	i	32µM
Cc1oc2cc(OCC(=O)Nc3ccc4c(c3)OCO4)ccc2c(=O)c1-c1ccccc1	nt	i	nt	nt	nt	nt
COc1ccc(NC(=O)CN2C(=O)NC3(CCCC3)C2=O)c(OC)c1	i	i	i	i	i	i
Cc1nn(C)cc1-c1n[nH]c(=S)n1-c1ccc(Cl)cc1	3.16µM	?	i	?	i	5.62µM
NCCN1CCN(S(=O)(=O)c2ccc([N+](=O)[O-])cc2)C=C1c1ccc(Cl)cc1	?	?	56.2µM	nt	i	i[0.501 µM]
COc1ccc(NC(=O)Nc2ccc(N(C)C)cc2)cc1	i	i	?	i	?	3.5µM
N[C@H](C(=O)O)c1cc(O)cc(O)c1	nt	?	nt	45µM!	nt	i
O=C(CCC(=O)c1cccs1)Nc1ncccc1O	?	i	56µM	nt	i	?
COc1cccc(C(Nc2ccccn2)c2oc(CO)cc(=O)c2O)c1 (centres undefined)	44.7µM	i	79.4µM	4.47µM	?	1.26µM
O=C(Cn1ccc2ccc(Cl)cc21)Nc1ccc(O)cc1	nt	i	nt	nt	nt	nt
COc1ccc(Nc2nc(C)c(NC(=O)c3cccc(C)c3)c(Nc3ccc(OC)cc3)n2)cc1	nt	35µM	nt	nt	nt	nt
N#Cc1c(/N=C/c2ccccc2)oc(-c2ccccc2)c1-c1ccccc1	i	?	i	i	i	?
CCOC(=O)CC1=C(C(=O)OCC)C(c2ccc(C)o2)C(C#N)=C(N)O1 (centres undefined)	i[11.4 µM]	i	i	i	i	25.1µM
Cc1ccc(CNC(=O)C2CCC(=O)N(CC3CCCCC3)C2)o1 (centres undefined)	i	?	i	i	i	45µM
COc1ccc(-c2n[nH]c3c2CC(=O)N(Cc2ccccc2)C3)cc1OC	nt	i	nt	nt	nt	nt
CCOCCCNCc1ccc(OCCC(C)C)c(OC)c1	?	i	56µM	?	i	?
OC(C#CCN1CCCCC1)c1ccccc1 (centres undefined)	i	i	nt	i	i	?
c1ccc2c(c1)NCCS2	50.1µM	?	50.1µM	89.1µM	i	i[0.501 µM]
SMILES	JMJD2A Tudor inh	ALOX12 inh	BAZ2B inh	Sfp inh	HP1b binding inh	G9a inh
CCCc1cc(=O)c2c(O)cccc2o1	i	i	i	i	i	i
Cc1ccccc1OCC(=O)N/N=C/c1ccncc1	i	i	i	i	i	?
Cc1ccc(OCCCCn2cnc3ccccc32)c(C)c1	1.58µM	i	25.1µM	50.1µM	?	7.94µM
COc1ccc(/C=C2\SC(=S)N(CCCC(=O)Nc3cccc(C(=O)O)c3)C2=O)cc1OC	i	?	i	i	i	?
Cc1cc(-c2ccnc(-c3nnc(C)n3CCN3CCOCC3)c2)ccn1	nt	i	nt	nt	nt	nt
S=c1[nH]c(-c2cccc(Cl)c2)cs1	nt	8.9µM	nt	nt	nt	nt
COC(=O)c1cccc(NC(=S)N[C@H]2CO[C@H]3[C@@H]2OC[C@H]3OC(=O)Nc2ccccc2)c1	nt	i	nt	nt	nt	nt
O=C(CSc1ccc(-c2ccco2)nn1)c1ccc(F)cc1	44.7µM	28.2µM	i	31.6µM	?	39.8µM
CN(C)c1ccc(CNS(=O)(=O)c2ccc3c(c2)NC(=O)CS3)cc1	?	i	?	i	i	50µM
C(=N\N1CCN(Cc2cccc3ccccc23)CC1)/c1cccnc1	45µM	i	40µM	i	i	50µM
